Screening results: PubChem, The Scripps Research Institute Molecular Screening Center
ssDAF12 agonist: activates DAF-12 receptor from parasite S. stercoralis. hit rate 1% among 370,000. activation, % at 6.8 µM. HEK293 ssDAF-12/GRIP1 lit1-tk-luc reporter, luminescence; % of 3 µM dafachronic acid response. AID 652126;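 active = activation above the mean over all tested compounds plus 3 SD, cut at about 0.9% in these data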;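 note: 0% = DMSO-only wells and 100% = 3 µM delta7-dafachronic acid wells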
hgDAF12 agonist: hgDAF-12 agonism, primary luciferase screen; activation, % at 6.8 µM; hit rate 1.8% among 370,000; HEK293 GAL4-hgDAF12 UAS-luciferase reporter, agonist luminescence; normalized to butyrate control;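 active = activation above a cutoff set at the mean of all screened compounds plus 3 SD, cut at about 10% in these data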;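 note: 0% = DMSO wells and 100% = sodium butyrate wells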
DAX1 inh-1: DAX1 (NR0B1) inhibition, primary screen; AID 652010; HEK293T StAR-luciferase reporter, SF-1/DAX-1 repression relief; inhibition, % at 6.8 µM; hit rate 1.1% among 370,000;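 active = inhibition above the mean over all tested compounds plus 3 SD, cut at about 3.6% in these data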;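 note: 0% = DAX-1 cells with DMSO and 100% = cells lacking DAX-1 with DMSO; higher inhibition means more luminescence from relief of DAX-1 repression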
hcDAF-12 act: H. contortus DAF-12 activation, primary screen; activation, % at 6.8 µM; HEK293 hcDAF-12 lit1-tk-luc reporter, luminescence; 0% DMSO, 100% Δ7-dafachronic acid; AID 652067; hit rate 1.4% among 370,000;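 active = activation above the mean of all tested compounds plus 3 SD, cut at about 5.5% in these data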;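 note: 100% = response to 3 µM Δ7-dafachronic acid high control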
DAX1 inh-2: NR0B1 (DAX1) inhibition; P51843; HEK293 Gal4-DAX1 luciferase reporter, luminescence; inhibition, % at 6.75 µM; hit rate 0.99% among 340,000;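 active = inhibition above the mean over all tested compounds plus 3 SD, cut at about 4.2% in these data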;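 note: 0% = DAX1-transfected cells with DMSO and 100% = empty-vector control cells with DMSO; inhibition shows as a rise in luminescence from relieved DAX1 repression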
Target sequence (P51843 207-470 limits assumed): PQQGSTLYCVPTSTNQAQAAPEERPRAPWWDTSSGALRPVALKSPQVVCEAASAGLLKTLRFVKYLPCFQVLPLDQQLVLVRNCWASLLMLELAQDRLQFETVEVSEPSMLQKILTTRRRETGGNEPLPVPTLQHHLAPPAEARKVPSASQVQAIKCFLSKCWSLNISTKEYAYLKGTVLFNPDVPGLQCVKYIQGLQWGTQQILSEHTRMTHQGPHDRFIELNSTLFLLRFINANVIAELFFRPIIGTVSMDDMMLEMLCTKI
GAA850 FXN act: increases GAA850 frataxin promoter reporter activity. HEK293 lucGAA850 FXN promoter luciferase reporter, 24 h; percent of 10 µM SAHA response. activation, % at 6 µM. hit rate 0.56% among 360,000. AID 540364;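 active = activation above the average of all compounds screened plus 3 SD, cutoff fixed separately per campaign, cut at about 7.5% in these data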;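 note: 0% = DMSO wells and 100% = 10 µM SAHA wells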
* hit, by the source's call; nt = no result given. A selection: hits, their analogues and other compounds. The true share with any hit is near 4.5%.

SMILES | ssDAF12 agonist | hgDAF12 agonist | DAX1 inh-1 | hcDAF-12 act | DAX1 inh-2 | GAA850 FXN act
Nc1ncc(-c2ccc(F)cc2)nc1N1CCN(CCO)CC1 | -1 | 0 | 1 | -1 | nt | 0
Cc1cc(OCC(=O)N(C)Cc2ccccc2)ccc1Cl | 1.6* | 9 | 1 | 4 | 2 | 5
O=C(N=C1c2ccccc2CN1c1ccccc1)c1cccc([N+](=O)[O-])c1 | 0 | 0 | 1 | 2 | 0 | 2
COc1cccc(C(=O)OCC(=O)c2c[nH]c3ccccc23)c1O | 1.9* | 4 | 0 | 5 | 1 | 3
CC(=O)OCC(=O)c1c[nH]c2ccccc12 | 1.1* | 2 | 0 | 5 | 2 | 2
COC(=O)C1=C(C)N(Cc2ccc(C(F)(F)F)cc2)C(=NCc2ccccc2)NC1c1ccccc1 (stereo unspecified) | -1 | 3 | 0 | 0 | nt | nt
COc1ccc(C(=O)OCCc2ccc(O)cc2)cc1 | 0 | 12* | 1 | 3 | 2 | 2
COc1ccc2cc(C#N)c(SCC(=O)Nc3nonc3C)nc2c1 | -1 | 3 | 0 | -2 | -1 | 3
CCOC(=O)[C@@]12CN(C(=O)OC(C)(C)C)CC=C1N(Cc1ccc(OC)cc1)C(=O)[C@H]2CC(=O)NCc1cccc(C(F)(F)F)c1 | -1 | -4 | 0 | -1 | nt | nt
Cc1ccc(-c2cc3c(N=O)c4ccccc4c-3n[nH]2)cc1 | -3 | -17 | -2 | -5 | -6 | -13
CC(=O)c1c(C(C)=O)c(C)n(NC(=O)c2ccncc2)c1C | -1 | -1 | -1 | 0 | 5.7* | -3
Cc1cc(OCC(=O)N(C)Cc2ccccc2)ccc1Br | 0 | 5 | -1 | -1 | 1 | 1
[O-][N+](=C(c1ccccc1)c1ccccc1)c1ccccc1 | 0.9* | -1 | 0 | 2 | 1 | -1
CN(Cc1ccccc1)C(=O)OCc1cn(Cc2ccccc2Cl)nn1 | -1 | -1 | 0 | -2 | nt | nt
Cc1cc(O)ccc1Nc1cc(-c2cccc(N)c2)ncn1 | -1 | 1 | -1 | 0 | nt | 0
CC(c1nccs1)N(C)C(=O)CCc1nnc(Cc2c[nH]c3ccccc23)o1 (stereo unspecified) | 3.5* | -4 | -1 | 2 | 0 | 0
C=CCNC(=O)NC(=O)COC(=O)CNS(=O)(=O)c1ccc(F)c(F)c1F | -1 | -1 | 0 | 0 | 5.2* | 1
C=C1[C@@H](OC(C)=O)C=C[C@@]2(C)C=CC(=O)[C@@](C)(OC(C)=O)[C@@H]2[C@@H](OC(C)=O)[C@]2(O)[C@@H](C)C(=O)O[C@H]2[C@H]1Cl | -1 | 0 | -1 | 2 | nt | -2
Cc1ccc(/C=C2\CCC(C3CCCC3)C2=O)cc1 (stereo unspecified) | 0.9* | 8 | 0 | -2 | 4.5* | 1
COc1ccc(C(=O)c2[nH]c(N)c(C(=O)NCCc3c[nH]c4ccccc34)c2-c2ccc(C(F)(F)F)cc2)cc1 | 1.9* | 5 | 0 | 5 | nt | nt
Cn1c2ccccc2c(=O)c2ccc(NCCc3cccs3)cc21 | 0 | 6 | 4.1* | 4 | 1 | 10.0*
COc1ccc(C2Nc3ccccc3C(=O)N2Cc2ccco2)cc1COc1ccccc1C (stereo unspecified) | -2 | -2 | nt | -1 | nt | nt
CCOC(=O)[C@]12CCCC=C1N(Cc1ccc(OC)cc1)C(=O)[C@@H]2CC(=O)NCC12CC3CC(CC(C3)C1)C2 | -1 | 0 | -2 | -3 | nt | nt
O=C(OCCc1ccccc1)c1cc(O)c(O)c(O)c1 | 0 | -2 | 2 | 6.2* | 1 | 7
N#Cc1ccccc1OCC(=O)OCC(=O)c1c[nH]c2ccccc12 | 0 | 2 | 4.1* | 2 | 0 | 0
SMILES | ssDAF12 agonist | hgDAF12 agonist | DAX1 inh-1 | hcDAF-12 act | DAX1 inh-2 | GAA850 FXN act
O=c1c2ccccc2ncn1CCCOc1ccccc1[N+](=O)[O-] | -1 | 8 | 2 | 0 | 1 | 6
Cc1ccc(NC(=O)Cc2ccc(F)cc2)c(S(=O)(=O)N2CCOCC2)c1 | -2 | -3 | -1 | 1 | nt | nt
O=C(COc1ccc2c(c1)CCC2)Nc1ccccn1 | -1 | -2 | 1 | -2 | -6 | 4
O=C(Nc1ccc2c(c1)CCC2)C1CCCN(c2ncccn2)C1 (stereo unspecified) | -1 | 11* | 2 | 2 | 1 | 7
O=[N+]([O-])c1ccc(C(O)CSC(=S)N2CCCCC2)cc1 (stereo unspecified) | 0 | 7 | 0 | 1 | 5.4* | 5
O=C(OCC(=O)c1c[nH]c2ccccc12)c1cccc(S(=O)(=O)N2CCCCCC2)c1 | 1.1* | 1 | 0 | 1 | -1 | 0
Cc1ccc(NC(=O)c2ccc(OC(=O)COc3ccc(Cl)cc3C)cc2)cc1 | 0 | 13* | 3.9* | 6.1* | 1 | 6
Cc1ccsc1/C=C1\CCC(C2CCCC2)C1=O (stereo unspecified) | 0 | 9 | 1 | 1 | 5.6* | 0
CCCNC(=O)N1CC[C@H]2[C@@H]1c1cc(-c3ccc(F)cc3)ccc1N(C)[C@H]2CO | -1 | -2 | -1 | 0 | nt | nt
C=CCc1ccccc1OCC(O)CNC(C)C (stereo unspecified) | 0 | -1 | 1 | -1 | 0 | -1
CC(C)[C@H](NC(=O)CC1CCCC1)C(=O)N1CCC[C@H]1C(=O)NCc1ccccc1 | -1 | -1 | 0 | 0 | nt | nt
CCc1c(-c2ccccc2)nc2sc3c(c2c1N)CCCC3 | 0 | 2 | 1 | 1 | 2 | 0
COc1c(Cl)cc(-c2noc(C)c2C(=O)NCc2ccc3c(c2)OCO3)cc1Cl | -1 | 1 | -1 | -1 | 4.3* | -1
Nc1ccc(C(=O)OCCc2ccccc2)cc1 | 0 | 13* | 1 | 2 | 5.1* | 6
O=C(COc1cccnc1[N+](=O)[O-])c1c[nH]c2ccccc12 | -1 | 2 | 0 | 5.9* | -1 | 3
O=C(Nc1ccc2c(c1)C(=O)NC2=O)c1ccc(Cl)s1 | -2 | 2 | 0 | 0 | 0 | -1
Cc1ccn2c(NCc3ccccc3)c(-c3cccs3)nc2c1 | -1 | 11* | 0 | 3 | 0 | 3
COC[C@@H]1CCCN1c1ccc2c(c1)OCCCN(C1CC1)S2(=O)=O | -1 | 1 | -1 | -2 | nt | nt
COc1ccc(C(=O)COC(=O)c2cc(=O)[nH]c3ccccc23)c(OC)c1 | 1.0* | 5 | 4 | 3 | 0 | 6
O=C(COC(=O)C1CC1)c1c[nH]c2ccccc12 | 1.1* | 7 | 1 | 6.2* | 2 | 5
CCOC(=O)c1ccc(N2Cc3ccccc3C2=NC(=O)c2cccc([N+](=O)[O-])c2)cc1 | -1 | 1 | 1 | 0 | 3 | 7.8*
O=C(Cn1c(-c2cncs2)nc2ccccc21)N1CCOCC1 | -1 | 1 | -1 | -2 | nt | nt
